In PubChem BioAssay (EPA / NIEHS):
Results filed as inconclusive are left out. Active and inactive are the calls of the source. The calls were made as follows, unless noted: active = hit-call score of the fitted dose curve at least 0.9, where 1 is the maximum; inactive = score below 0.9.

Assays:
[1] = target: Nuclear respiratory factor 1 (Homo sapiens) (UniProt Q16656); test: ATG_NRF1_CIS: Attagene CIS-FACTORIAL HepG2 Assay for human Nuclear Respiratory Factor 1 (NRF1) Orphan Gene (AID 2282987); details: HepG2 NRF1 cis-element reporter, Attagene multiplex; actives raise or lower the signal
Summary of the method: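 Transcriptional reporter readout, one component of a 52-endpoint multiplexed HepG2 panel. Exposure 24 h; mRNA detected via RT-PCR and fluorescent capillary electrophoresis; fitting in both directions against DMSO.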

[2] = ATG_NFI_CIS: Attagene CIS-FACTORIAL HepG2 Assay for human Nuclear Factor I (NFI) (AID 2282989); details: HepG2 cis-regulatory reporter, NFI response element transcription; actives raise or lower the signal
Summary of the method: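 Reporter transcripts were measured by RT-PCR with fluorescent primer extension and capillary electrophoresis 24 h post-treatment. HepG2 cells carried transiently transfected cis-regulated reporter constructs reporting endogenous factor activity; gain or loss fitted against DMSO baseline.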

[3] = target: Myc proto-oncogene protein (Homo sapiens) (UniProt P01106); test: ATG_Myc_CIS: Attagene CIS-FACTORIAL HepG2 Assay for human Myelocytomatosis (Myc) Proto-Oncogene Transcription Factor (AID 2282990); details: HepG2, Attagene cis-reporter transcription factor activity; actives raise or lower the signal
Summary of the method: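 Fluorescence intensity of reporter-specific cDNA fragments, separated by capillary electrophoresis, gives the signal. Transfected HepG2 cells carrying cis-promoter reporter constructs are incubated with compound for 24 h; DMSO serves as baseline.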

[4] = ATG_NF_kB_CIS: Attagene CIS-FACTORIAL HepG2 Assay for human Nuclear Factor Kappa B (NF-kB) (AID 2282991); details: HepG2 Attagene cis-factorial NF-kB reporter mRNA; actives raise or lower the signal
Summary of the method: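 HepG2, transient multi-reporter transfection, cis promoter elements (endogenous TFs). 24 h exposure. Total RNA → RT → PCR → 6-FAM label → HpaI → CE. Gain/loss vs DMSO.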

[5] = ATG_NRF2_ARE_CIS: Attagene CIS-FACTORIAL HepG2 Assay for human Nuclear Factor Erythroid 2 Related Factor 2 (NFR2) response to Antioxidant Response Elements (ARE) (AID 2282992); details: HepG2 Attagene ARE/NRF2 reporter, transcription factor activity; actives raise or lower the signal
Summary of the method: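 HepG2 cells transiently transfected with multiplexed cis-regulated reporter transcription units measure endogenous transcription factor activity. Reporter mRNA at 24 h is quantified by RT-PCR, fluorescent labelling and capillary electrophoresis, with bidirectional fitting relative to DMSO.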

[6] = ATG_Oct_MLP_CIS: Attagene CIS-FACTORIAL HepG2 Assay for human Octamer-Binding Transcription Factor (Oct) (AID 2282993); details: HepG2 Attagene cis-factorial Oct reporter, mRNA; actives raise or lower the signal
Summary of the method: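 Readout is reporter transcript level from RT-PCR with fluorescent primer extension and capillary electrophoresis, fitted in both directions against DMSO. Transfected HepG2 reporter units report endogenous factor activity after 24 h dosing.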

[7] = target: Cellular tumor antigen p53 (Homo sapiens) (UniProt P04637); test: ATG_p53_CIS: Attagene CIS-FACTORIAL HepG2 Assay for human p53 Transcription Factor (AID 2282994); details: HepG2 p53 cis-element reporter, Attagene mRNA; actives raise or lower the signal
Summary of the method: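 HepG2 cells transiently transfected with multiplexed cis-regulated reporter transcription units read endogenous TF activity. After 24 h compound exposure, reporter mRNA was quantified by RT-PCR, fluorescent labelling, HpaI digestion and capillary electrophoresis; bidirectional fits versus DMSO baseline.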

[8] = BSK_3C_TissueFactor: BioMAP Diversity Plus: 3C Assay for Tissue Factor Biomarker Activity (AID 2282997); details: BioMAP 3C HUVEC, tissue factor biomarker readout; actives raise or lower the signal
Summary of the method: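 Values derive from bidirectional curve fitting against DMSO of Tissue Factor ELISA signals, taken 24 h after dosing primary human umbilical vein endothelial cells.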

[9] = BSK_3C_uPAR: BioMAP Diversity Plus: 3C Assay for Urokinase-type plasminogen activator receptor (uPAR) Biomarker Activity (AID 2282998); details: BioMAP 3C HUVEC, uPAR biomarker ELISA; actives raise or lower the signal
Summary of the method: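 Cell-surface uPAR on HUVEC (3C system) read by ELISA at 24 h post-treatment, with DMSO as baseline and fitting in both directions. Parallel cultures stained with SRB to flag overt cytotoxicity.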

[10] = BSK_3C_VCAM1: BioMAP Diversity Plus: 3C Assay for Vascular cell adhesion molecule 1 (VCAM1) Biomarker Activity (AID 2282999); details: BioMAP 3C HUVEC, VCAM1 ELISA, cytokine-stimulated; actives raise or lower the signal
Summary of the method: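 Human umbilical vein endothelial cells (3C system), biomarker read by ELISA 24 h after dosing; bidirectional fit against DMSO baseline. Cytotoxicity tracked by SRB total-protein staining in parallel cultures at biomarker time.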

[11] = BSK_4H_Eotaxin3: BioMAP Diversity Plus: 4H Assay for Eotaxin 3 Biomarker Activity (AID 2283000); details: primary human endothelial cells (HUVEC); actives raise or lower the signal;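 also: CCL26 protein level quantified by ELISA in parallel with SRB cytotoxicity check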
Summary of the method: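 Endothelial primary cells (human umbilical vein) exposed to compound for 24 h. ELISA detection of Eotaxin-3.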

[12] = target: human Peroxisome Proliferator-activated Receptor alpha (PPARa), PPARA (gene 5465) (UniProt Q07869); test: ATG_PPARa_TRANS: Attagene TRANS-FACTORIAL HepG2 Assay for human Peroxisome Proliferator-activated Receptor alpha (PPARa) (AID 2283001; active = hit-call score of the fitted dose curve at least 0.9, where 1 is the maximum)
Summary of the method: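 Measures transcriptional activity of an exogenous chimeric PPARa-Gal4 protein in transiently transfected HepG2 cells after 24 h dosing. Reporter mRNA quantified via RT-PCR and capillary electrophoresis; DMSO served as negative control.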

[13] = target: human Peroxisome Proliferator-activated Receptor delta (PPARd), PPARD (gene 5467) (UniProt Q03181); test: ATG_PPARd_TRANS: Attagene TRANS-FACTORIAL HepG2 Assay for human Peroxisome Proliferator-activated Receptor delta (PPARd) (AID 2283002; active = hit-call score of the fitted dose curve at least 0.9, where 1 is the maximum)
Summary of the method: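 Fluorescence from capillary electrophoresis of labelled RT-PCR reporter fragments gives the signal; DMSO sets baseline. Cells: HepG2 transiently carrying GAL4-UAS reporter units plus chimeric nuclear receptor-Gal4 proteins, exposed to chemicals for 24 h.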

[14] = read-out: Intercellular Adhesion Molecule 1 (ICAM1), ICAM1 (gene 3383); test: BSK_3C_ICAM1: BioMAP Diversity Plus: 3C Assay for Intercellular Adhesion Molecule 1 (ICAM1) Biomarker Activity (AID 2283003); details: primary human endothelial cells (HUVEC); actives raise or lower the signal
Summary of the method: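 Human vascular endothelial primary cells, 3C conditions, 24 h treatment. ICAM-1 by ELISA.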

[15] = target: human Retinoic Acid Receptor beta (RARb), RARB (gene 5915) (UniProt P10826); test: ATG_RARb_TRANS: Attagene TRANS-FACTORIAL HepG2 Assay for human Retinoic Acid Receptor beta (AID 2283004; active = hit-call score of the fitted dose curve at least 0.9, where 1 is the maximum)
Summary of the method: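 HepG2, transient MRTU transfection, NR–Gal4 chimera, 24 h treatment; RT-PCR plus CE fluorescence detection of reporter mRNA; gain of signal vs DMSO.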

[16] = BSK_3C_Proliferation: Cell Proliferation Assessment in the BioMAP Diversity Plus: 3C Assay (AID 2283006); details: primary human endothelial cells (HUVEC)
Summary of the method: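 Proliferation of human vascular endothelial primary cells after 48 h dosing, quantified as SRB-stained protein at 560 nm relative to DMSO.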

[17] = target: Peroxisome proliferator-activated receptor gamma (Homo sapiens) (UniProt P37231); test: ATG_PPARg_TRANS: Attagene TRANS-FACTORIAL HepG2 Assay for human Peroxisome Proliferator-activated Receptor-gamma (PPARg) (AID 2283007; active = hit-call score of the fitted dose curve at least 0.9, where 1 is the maximum)
Summary of the method: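 Multiplexed reporter transcription units in HepG2, 24 h dosing, reporter transcripts quantified by fluorescent RT-PCR and capillary electrophoresis. Increase over DMSO scored.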

[18] = target: Nuclear receptor subfamily 1 group I member 2 (Homo sapiens) (UniProt O75469); test: ATG_PXR_TRANS: Attagene TRANS-FACTORIAL HepG2 Assay for human Pregnane X Receptor (PXR) (AID 2283008; active = hit-call score of the fitted dose curve at least 0.9, where 1 is the maximum)
Summary of the method: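 HepG2 cells transiently transfected with multiple reporter units, here a PXR-GAL4 chimera driving a GAL4-UAS reporter; 24 h compound exposure. Reporter mRNA measured by RT-PCR, FAM labelling and capillary electrophoresis; gain of signal fitted against DMSO baseline.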

[19] = target: Retinoic acid receptor alpha (Homo sapiens) (UniProt P10276); test: ATG_RARa_TRANS: Attagene TRANS-FACTORIAL HepG2 Assay for human Retinoic Acid Receptor alpha (RARa) (AID 2283005; active = hit-call score of the fitted dose curve at least 0.9, where 1 is the maximum)
Summary of the method: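 HepG2 transiently transfected with multiplex GAL4-UAS reporter units including a human RARa–GAL4 chimera; 24 h compound exposure. Reporter mRNA quantified by RT-PCR, 6-FAM labeling and capillary electrophoresis; gain of signal versus DMSO.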

[20] = target: human Retinoic Acid Receptor gamma (RARg), RARG (gene 5916) (UniProt P13631); test: ATG_RARg_TRANS: Attagene TRANS-FACTORIAL HepG2 Assay for human Retinoic Acid Receptor gamma (RARg) (AID 2283009; active = hit-call score of the fitted dose curve at least 0.9, where 1 is the maximum)
Summary of the method: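 HepG2, RARg-GAL4 TRANS system, 24 h exposure; reporter mRNA by RT-PCR + CE fluorescence; increase over DMSO.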

Measured: AC50

Peroxisome proliferator-activated receptor gamma (Homo sapiens), sequence (P37231 whole entry, looked up): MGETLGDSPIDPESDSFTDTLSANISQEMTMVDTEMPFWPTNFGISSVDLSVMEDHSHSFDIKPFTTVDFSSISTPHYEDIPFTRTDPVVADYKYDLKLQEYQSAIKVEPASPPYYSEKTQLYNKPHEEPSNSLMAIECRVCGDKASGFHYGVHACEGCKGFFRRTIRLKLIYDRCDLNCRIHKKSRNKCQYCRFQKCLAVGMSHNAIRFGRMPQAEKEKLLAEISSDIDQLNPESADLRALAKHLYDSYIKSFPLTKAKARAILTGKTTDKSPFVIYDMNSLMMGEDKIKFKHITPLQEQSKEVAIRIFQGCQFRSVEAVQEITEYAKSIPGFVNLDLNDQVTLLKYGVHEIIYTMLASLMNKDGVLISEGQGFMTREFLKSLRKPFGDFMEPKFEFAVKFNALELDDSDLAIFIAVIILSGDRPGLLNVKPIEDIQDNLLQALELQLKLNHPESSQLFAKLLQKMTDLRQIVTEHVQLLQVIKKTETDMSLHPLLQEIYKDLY
Myc proto-oncogene protein (Homo sapiens), sequence (P01106 whole entry, looked up, the tested form may be a part): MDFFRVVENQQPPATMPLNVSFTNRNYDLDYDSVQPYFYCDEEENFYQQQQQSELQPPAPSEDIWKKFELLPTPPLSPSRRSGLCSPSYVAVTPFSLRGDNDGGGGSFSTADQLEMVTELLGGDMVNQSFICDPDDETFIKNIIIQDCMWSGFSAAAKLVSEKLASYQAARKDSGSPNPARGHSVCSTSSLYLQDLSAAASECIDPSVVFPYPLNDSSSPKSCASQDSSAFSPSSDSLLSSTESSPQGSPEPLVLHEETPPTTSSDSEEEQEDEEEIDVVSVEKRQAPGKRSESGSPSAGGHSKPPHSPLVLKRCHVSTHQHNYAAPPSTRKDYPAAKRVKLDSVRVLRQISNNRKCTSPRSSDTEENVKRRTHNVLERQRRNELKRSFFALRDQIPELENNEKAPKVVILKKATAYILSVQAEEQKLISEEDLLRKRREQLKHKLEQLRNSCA
Nuclear respiratory factor 1 (Homo sapiens), sequence (Q16656 whole entry, looked up): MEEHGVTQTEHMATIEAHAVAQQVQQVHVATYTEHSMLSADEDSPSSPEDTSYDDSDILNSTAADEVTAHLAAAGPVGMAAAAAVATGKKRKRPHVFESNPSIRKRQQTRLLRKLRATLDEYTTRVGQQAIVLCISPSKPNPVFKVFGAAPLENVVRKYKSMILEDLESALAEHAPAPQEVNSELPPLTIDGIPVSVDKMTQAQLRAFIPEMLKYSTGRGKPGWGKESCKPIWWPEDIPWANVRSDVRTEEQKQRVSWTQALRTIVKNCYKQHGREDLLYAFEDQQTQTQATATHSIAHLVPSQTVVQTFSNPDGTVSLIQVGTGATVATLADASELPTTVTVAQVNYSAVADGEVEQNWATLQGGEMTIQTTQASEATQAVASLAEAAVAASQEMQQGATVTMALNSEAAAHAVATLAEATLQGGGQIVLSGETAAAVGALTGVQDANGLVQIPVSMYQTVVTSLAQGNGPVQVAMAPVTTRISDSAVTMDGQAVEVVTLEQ
human Peroxisome Proliferator-activated Receptor alpha (PPARa), PPARA (gene 5465), sequence (Q07869 whole entry, looked up, the tested form may be a part): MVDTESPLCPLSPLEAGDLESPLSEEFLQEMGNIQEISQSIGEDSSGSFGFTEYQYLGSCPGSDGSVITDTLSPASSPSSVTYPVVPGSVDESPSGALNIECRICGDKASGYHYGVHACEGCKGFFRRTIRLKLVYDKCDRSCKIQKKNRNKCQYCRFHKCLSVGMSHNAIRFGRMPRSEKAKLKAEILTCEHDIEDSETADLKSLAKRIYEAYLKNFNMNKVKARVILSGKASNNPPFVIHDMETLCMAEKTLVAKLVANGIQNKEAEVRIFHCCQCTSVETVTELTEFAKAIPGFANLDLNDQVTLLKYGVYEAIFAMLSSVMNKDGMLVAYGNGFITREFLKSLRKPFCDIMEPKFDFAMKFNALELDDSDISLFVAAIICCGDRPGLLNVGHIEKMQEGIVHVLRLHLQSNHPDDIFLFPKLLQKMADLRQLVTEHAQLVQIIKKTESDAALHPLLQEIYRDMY
human Retinoic Acid Receptor beta (RARb), RARB (gene 5915), sequence (P10826 whole entry, looked up, the tested form may be a part): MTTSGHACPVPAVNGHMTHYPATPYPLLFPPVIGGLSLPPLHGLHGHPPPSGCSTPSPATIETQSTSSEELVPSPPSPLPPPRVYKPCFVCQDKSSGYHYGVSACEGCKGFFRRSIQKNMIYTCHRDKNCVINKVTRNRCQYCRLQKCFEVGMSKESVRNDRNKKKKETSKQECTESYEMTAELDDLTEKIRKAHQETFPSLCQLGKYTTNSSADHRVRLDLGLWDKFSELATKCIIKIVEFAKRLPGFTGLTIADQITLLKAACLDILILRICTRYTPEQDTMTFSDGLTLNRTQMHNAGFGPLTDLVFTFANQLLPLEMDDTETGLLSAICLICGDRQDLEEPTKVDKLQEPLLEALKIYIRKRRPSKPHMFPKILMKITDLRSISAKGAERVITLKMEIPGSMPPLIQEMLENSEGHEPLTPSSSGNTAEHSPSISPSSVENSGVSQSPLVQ
Nuclear receptor subfamily 1 group I member 2 (Homo sapiens), sequence (O75469 whole entry, looked up, the tested form may be a part): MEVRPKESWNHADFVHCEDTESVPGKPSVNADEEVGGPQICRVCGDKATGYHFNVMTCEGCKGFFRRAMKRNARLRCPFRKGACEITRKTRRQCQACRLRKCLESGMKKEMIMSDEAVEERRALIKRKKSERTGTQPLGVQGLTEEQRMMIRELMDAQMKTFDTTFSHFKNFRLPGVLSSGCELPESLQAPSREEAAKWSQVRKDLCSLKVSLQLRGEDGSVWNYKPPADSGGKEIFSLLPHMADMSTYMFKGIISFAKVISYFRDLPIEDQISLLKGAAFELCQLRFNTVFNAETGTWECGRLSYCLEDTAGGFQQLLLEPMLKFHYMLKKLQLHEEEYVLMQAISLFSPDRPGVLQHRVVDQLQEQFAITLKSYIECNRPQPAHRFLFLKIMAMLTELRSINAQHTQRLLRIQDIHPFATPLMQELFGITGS
Cellular tumor antigen p53 (Homo sapiens), sequence (P04637 whole entry, looked up): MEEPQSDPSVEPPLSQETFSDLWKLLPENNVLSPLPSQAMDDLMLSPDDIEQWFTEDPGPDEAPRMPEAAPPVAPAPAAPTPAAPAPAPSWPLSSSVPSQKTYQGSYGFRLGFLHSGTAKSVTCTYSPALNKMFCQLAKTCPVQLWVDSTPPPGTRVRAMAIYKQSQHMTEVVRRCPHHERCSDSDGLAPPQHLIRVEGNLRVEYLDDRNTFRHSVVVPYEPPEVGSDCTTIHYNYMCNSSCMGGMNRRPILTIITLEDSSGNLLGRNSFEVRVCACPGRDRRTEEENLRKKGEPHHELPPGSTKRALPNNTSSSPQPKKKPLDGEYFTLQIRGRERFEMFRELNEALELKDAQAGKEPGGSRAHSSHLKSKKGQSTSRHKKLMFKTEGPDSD
human Retinoic Acid Receptor gamma (RARg), RARG (gene 5916), sequence (P13631 whole entry, looked up, the tested form may be a part): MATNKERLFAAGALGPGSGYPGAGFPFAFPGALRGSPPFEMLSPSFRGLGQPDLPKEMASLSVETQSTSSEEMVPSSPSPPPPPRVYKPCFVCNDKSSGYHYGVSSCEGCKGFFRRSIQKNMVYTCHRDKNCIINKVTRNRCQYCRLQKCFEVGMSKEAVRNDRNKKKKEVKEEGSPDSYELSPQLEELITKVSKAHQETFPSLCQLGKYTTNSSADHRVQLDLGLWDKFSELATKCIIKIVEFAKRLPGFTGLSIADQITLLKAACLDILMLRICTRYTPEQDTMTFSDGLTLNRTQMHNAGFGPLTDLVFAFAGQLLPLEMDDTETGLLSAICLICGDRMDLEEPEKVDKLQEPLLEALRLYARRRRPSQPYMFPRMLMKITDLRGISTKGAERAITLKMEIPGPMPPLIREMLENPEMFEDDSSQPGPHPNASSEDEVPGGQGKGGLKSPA
human Peroxisome Proliferator-activated Receptor delta (PPARd), PPARD (gene 5467), sequence (Q03181 whole entry, looked up, the tested form may be a part): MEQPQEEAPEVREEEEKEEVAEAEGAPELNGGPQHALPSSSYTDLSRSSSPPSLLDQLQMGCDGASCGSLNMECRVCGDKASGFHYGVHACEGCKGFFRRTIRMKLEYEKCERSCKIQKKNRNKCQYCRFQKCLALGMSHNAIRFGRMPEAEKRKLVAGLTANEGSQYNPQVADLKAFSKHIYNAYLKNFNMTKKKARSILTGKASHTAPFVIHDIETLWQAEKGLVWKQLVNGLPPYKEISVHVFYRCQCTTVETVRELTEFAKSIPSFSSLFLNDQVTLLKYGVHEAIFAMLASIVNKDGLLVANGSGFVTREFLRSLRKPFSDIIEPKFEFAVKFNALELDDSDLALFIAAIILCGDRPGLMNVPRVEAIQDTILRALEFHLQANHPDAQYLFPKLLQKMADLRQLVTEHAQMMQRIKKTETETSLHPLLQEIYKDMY
Retinoic acid receptor alpha (Homo sapiens), sequence (P10276 whole entry, looked up, the tested form may be a part): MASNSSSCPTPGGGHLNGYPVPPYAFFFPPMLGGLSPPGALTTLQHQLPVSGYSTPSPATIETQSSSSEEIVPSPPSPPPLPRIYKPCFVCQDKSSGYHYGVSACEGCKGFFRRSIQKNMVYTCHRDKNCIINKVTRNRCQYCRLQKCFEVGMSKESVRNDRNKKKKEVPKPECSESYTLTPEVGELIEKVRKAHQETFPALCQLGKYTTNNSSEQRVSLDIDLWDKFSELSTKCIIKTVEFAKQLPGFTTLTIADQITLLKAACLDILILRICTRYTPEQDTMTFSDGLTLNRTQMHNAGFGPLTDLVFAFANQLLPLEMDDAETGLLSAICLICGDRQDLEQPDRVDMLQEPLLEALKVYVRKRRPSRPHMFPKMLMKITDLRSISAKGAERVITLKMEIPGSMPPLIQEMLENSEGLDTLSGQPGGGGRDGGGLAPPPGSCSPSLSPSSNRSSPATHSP

Oc1cccc(O)c1
inactive: [1] | [2] | [3] | [4] | [5] | [6] | [7] | [8] | [9] | [10] | [11] | [12] | [13] | [14] | [15] | [16] | [17] | [18]

CC(=O)CC(C)(C)O
inactive: [1] | [2] | [3] | [4] | [5] | [6] | [7] | [8] | [9] | [10] | [11] | [12] | [13] | [14] | [15] | [19] | [16] | [17] | [18] | [20]

c1ccc2c(c1)Cc1ccccc1-2
active: [8] 4.37 µM
inactive: [1] | [2] | [3] | [4] | [5] | [6] | [7] | [9] | [10] | [11] | [12] | [14] | [16] | [17] | [18] | [20]
